Among the data in PubChem BioAssay (EPA / NIEHS) are outcome and AC50 values, retold here.

Structures are written as SMILES. Active and inactive are the calls of the source. The calls were made as follows: active = hit-call score of the fitted dose curve at least 0.9, where 1 is the maximum; inactive = score below 0.9.

A short description of experiment [1]: ATG_GRE_CIS: Attagene CIS-FACTORIAL HepG2 Assay for human Glucocorticoid Response Elements (GRE) (AID 2282947). As to conditions: HepG2 GRE cis-reporter, Attagene multiplex mRNA; actives raise or lower the signal. Summed up:
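Reporter transcripts read by RT-PCR with capillary electrophoresis fluorescence after a 24 h chemical exposure of HepG2 cells transiently transfected with multiple cis-element reporter units. Gain or loss fitted against DMSO.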

Experiment [2] in a line: ATG_ISRE_CIS: Attagene CIS-FACTORIAL HepG2 Assay for human Interferon Regulatory Factor 1 (IRF1) binding to an Interferon-Stimulated Response Element (ISRE) (AID 2282948). The conditions noted are these: HepG2 ISRE cis-reporter (Attagene), mRNA transcription readout; actives raise or lower the signal. The essentials: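 Uses HepG2 liver cells transfected with cis-regulated reporters and measures mRNA 24 h post-dosing through RT-PCR, primer-extension labelling and capillary electrophoresis, with DMSO as negative control.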

A short description of experiment [3]: ATG_M_32_CIS: Attagene CIS-FACTORIAL HepG2 Assay for M32 Transcription Factor (Internal Marker) (AID 2282949).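 Also: background control marker of the multiplexed CIS panel rather than a real target.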 As to conditions: HepG2 Attagene cis-factorial M32 reporter, mRNA; actives raise or lower the signal. Summed up:
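HepG2 human liver cells transiently transfected with cis-promoter-driven multiple reporter transcription units, dosed 24 h. Reporter mRNA quantified by RT-PCR, FAM-labelled primer extension, HpaI digest and capillary electrophoresis; bidirectional fit versus DMSO baseline.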

Experiment [4] can be described thus: ATG_M_06_CIS: Attagene CIS-FACTORIAL HepG2 Assay for M06 Transcription Factor (Internal Marker) (AID 2282950). As to conditions: HepG2 Attagene CIS-FACTORIAL M06 internal marker reporter; actives raise or lower the signal. The essentials: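 Measured 24 h post-dosing in transiently transfected HepG2 cells, this internal-marker endpoint reports reporter mRNA via RT-PCR with fluorescent primer extension and capillary electrophoresis. DMSO served as negative control and baseline for bidirectional fitting.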

The target of experiment [5] is Hypoxia-inducible factor 1-alpha (Homo sapiens) (UniProt Q16665). Put plainly: ATG_HIF1a_CIS: Attagene CIS-FACTORIAL HepG2 Assay for human Hypoxia Inducible Factor 1 (HIF1A) (AID 2282951). As to conditions: HepG2 Attagene cis-factorial HIF1a reporter transcription; actives raise or lower the signal. The essentials: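 HepG2 cells transiently transfected with multiplexed cis-promoter reporter units; reporter mRNA read 24 h after dosing by RT-PCR, 6-FAM primer-extension labelling, HpaI digestion and capillary electrophoresis. Bidirectional fit versus DMSO baseline.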
Hypoxia-inducible factor 1-alpha (Homo sapiens), sequence (Q16665 whole entry, looked up): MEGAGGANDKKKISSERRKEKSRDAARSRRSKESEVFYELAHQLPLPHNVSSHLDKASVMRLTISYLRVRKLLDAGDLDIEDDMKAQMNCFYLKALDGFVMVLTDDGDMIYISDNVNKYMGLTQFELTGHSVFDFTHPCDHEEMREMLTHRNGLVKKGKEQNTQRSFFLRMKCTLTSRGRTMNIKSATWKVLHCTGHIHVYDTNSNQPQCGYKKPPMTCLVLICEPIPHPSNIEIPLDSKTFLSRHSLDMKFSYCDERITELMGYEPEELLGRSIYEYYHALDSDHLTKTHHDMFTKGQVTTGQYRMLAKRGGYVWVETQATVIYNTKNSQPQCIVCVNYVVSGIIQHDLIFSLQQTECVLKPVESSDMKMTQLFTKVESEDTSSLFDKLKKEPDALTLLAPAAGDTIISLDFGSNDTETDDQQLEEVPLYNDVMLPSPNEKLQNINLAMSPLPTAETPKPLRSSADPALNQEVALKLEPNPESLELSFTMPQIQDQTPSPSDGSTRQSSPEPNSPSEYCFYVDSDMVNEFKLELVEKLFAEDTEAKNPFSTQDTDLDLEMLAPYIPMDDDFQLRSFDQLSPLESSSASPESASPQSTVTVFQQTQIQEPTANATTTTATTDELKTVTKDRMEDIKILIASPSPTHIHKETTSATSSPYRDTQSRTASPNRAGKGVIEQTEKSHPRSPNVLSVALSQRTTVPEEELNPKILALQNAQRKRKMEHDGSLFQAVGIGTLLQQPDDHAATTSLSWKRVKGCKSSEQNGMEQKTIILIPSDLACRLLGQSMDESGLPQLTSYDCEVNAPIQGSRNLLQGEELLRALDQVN

The target in experiment [6] is Hepatocyte nuclear factor 6 (Homo sapiens) (UniProt Q9UBC0). In words: ATG_HNF6_CIS: Attagene CIS-FACTORIAL HepG2 Assay for human Hepatocyte Nuclear Factor 6 (HNF6) (AID 2282952). As to conditions: HepG2 Attagene cis-factorial HNF6 reporter transcription; actives raise or lower the signal. The essentials: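 First, HepG2 cells were transfected with the multiplexed cis reporter library and dosed with chemical for 24 h. Next, RNA was reverse-transcribed, PCR-amplified and fluorescently labelled. Finally, HpaI-digested fragments were read by capillary electrophoresis.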
Hepatocyte nuclear factor 6 (Homo sapiens), sequence (Q9UBC0 whole entry, looked up, the tested form may be a part): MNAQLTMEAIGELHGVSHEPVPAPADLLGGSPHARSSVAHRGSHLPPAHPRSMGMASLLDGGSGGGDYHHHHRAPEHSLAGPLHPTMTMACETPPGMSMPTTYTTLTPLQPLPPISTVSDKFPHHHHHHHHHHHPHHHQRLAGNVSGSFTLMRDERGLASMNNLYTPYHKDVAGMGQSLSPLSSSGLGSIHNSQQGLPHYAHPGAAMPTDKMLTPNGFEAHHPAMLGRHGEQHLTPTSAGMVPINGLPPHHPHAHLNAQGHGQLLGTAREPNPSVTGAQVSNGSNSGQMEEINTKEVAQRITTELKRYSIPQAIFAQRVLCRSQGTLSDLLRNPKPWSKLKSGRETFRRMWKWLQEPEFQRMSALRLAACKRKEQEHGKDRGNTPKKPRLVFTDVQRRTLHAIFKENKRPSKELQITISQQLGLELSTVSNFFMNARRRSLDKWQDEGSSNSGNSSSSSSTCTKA

Experiment [7] has as its target Heat shock factor protein 1 (Homo sapiens) (UniProt Q00613). In words: ATG_HSE_CIS: Attagene CIS-FACTORIAL HepG2 Assay for human Heat Shock Transcription Factor 1 (HSE) (AID 2282953). As to conditions: HepG2 HSE cis-reporter, Attagene RNA transcription; actives raise or lower the signal. The essentials:
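Reporter mRNA induction in HepG2 is measured 24 h after dosing, using transiently transfected multiplexed cis-regulated reporter units. Signal comes from capillary electrophoresis of labelled RT-PCR products, with DMSO as negative control.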

Experiment [8] can be described thus: ATG_MRE_CIS: Attagene CIS-FACTORIAL HepG2 Assay for human Metal Responsive Element (MRE) (AID 2282954). As to conditions: HepG2 MRE cis-reporter transcription, Attagene multiplex; actives raise or lower the signal. Summed up: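 Endogenous MRE-dependent transcription read as reporter mRNA in transiently transfected human HepG2 cells at 24 h. RNA reverse-transcribed, PCR-amplified, labelled and resolved by capillary electrophoresis; gain or loss relative to DMSO.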

The nature of experiment [9]: ATG_PBREM_CIS: Attagene CIS-FACTORIAL HepG2 Assay for human Phenobarbital-responsive Enhancer Module (PBREM) (AID 2282955). As to conditions: HepG2 PBREM cis-reporter, Attagene multiplexed transcription; actives raise or lower the signal. The essentials: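 HepG2 cells transiently transfected with multiple cis-regulated reporter transcription units; endogenous factor activity at the PBREM element measured as reporter mRNA 24 h after dosing, via RT-PCR and capillary electrophoresis of fluorescent fragments; bidirectional fitting versus DMSO.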

Experiment [10] concerns the target Paired box protein Pax-6 (Homo sapiens) (UniProt P26367). In words: ATG_Pax6_CIS: Attagene CIS-FACTORIAL HepG2 Assay for human Paired Box 6 (PAX6) (AID 2282956). As to conditions: HepG2 CIS-FACTORIAL PAX6 reporter transcription, RNA readout; actives raise or lower the signal. The essentials: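 DMSO-referenced bidirectional fits of reporter mRNA fluorescence; HepG2 with transient cis-promoter MRTUs, 24 h post-dose, RT-PCR plus capillary electrophoresis detection.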

Experiment [11] is described as follows: ATG_PXRE_CIS: Attagene CIS-FACTORIAL HepG2 Assay for human Pregnane X Receptor Element (PXRE) (AID 2282957). The conditions noted are these: HepG2 Attagene CIS-FACTORIAL PXRE reporter, mRNA; actives raise or lower the signal. The essentials: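 After a 24 h chemical incubation, total RNA from transfected HepG2 cells was reverse-transcribed and reporter cDNA amplified, FAM-labeled, HpaI-digested and sized by capillary electrophoresis. DMSO served as baseline for bidirectional curve fitting.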

Experiment [12] can be described thus: ATG_PPRE_CIS: Attagene CIS-FACTORIAL HepG2 Assay for human Peroxisome Proliferator-activated Response Element (PPRE) (AID 2282958). The conditions noted are these: HepG2 PPRE cis-element reporter, Attagene transcription factor profiling; actives raise or lower the signal. Summed up:
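HepG2 cells transiently transfected with multiplexed cis-element reporter units measure endogenous transcription factor activity. After 24 h compound exposure, reporter mRNA is quantified by RT-PCR, 6-FAM labeling, HpaI digestion and capillary electrophoresis; bidirectional fits are made against DMSO baseline.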

A short description of experiment [13]: ATG_RORE_CIS: Attagene CIS-FACTORIAL HepG2 Assay for human RAR-related Orphan Receptor Element (RORE) (AID 2282959). The conditions noted are these: HepG2 Attagene cis-factorial RORE reporter, mRNA; actives raise or lower the signal. The essentials: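 HepG2 cells transiently transfected with multiple cis-element reporter transcription units, exposed to chemical for 24 h. Reporter mRNA quantified by RT-PCR, 6-FAM primer-extension labeling, HpaI digestion and capillary electrophoresis; bidirectional fit versus DMSO baseline.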

A short description of experiment [14]: ATG_Sox_CIS: Attagene CIS-FACTORIAL HepG2 Assay for human SRY-box transcription factor (SOX) (AID 2282960). As to conditions: HepG2 Attagene cis-factorial SOX reporter, mRNA; actives raise or lower the signal. The essentials:
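HepG2 cells transiently transfected with cis-element-driven multiple reporter transcription units, dosed 24 h; reporter mRNA measured by RT-PCR, FAM labelling, HpaI digestion and capillary electrophoresis. Bidirectional fit versus DMSO baseline.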

In experiment [15] the target is Transcription factor Sp1 (Homo sapiens) (UniProt P08047). Put plainly: ATG_Sp1_CIS: Attagene CIS-FACTORIAL HepG2 Assay for human Specificity Protein 1 (Sp1) (AID 2282961). As to conditions: HepG2 Sp1 cis-reporter transcription, actives raise or lower the signal. The essentials: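 HepG2 cells transiently transfected with multiple reporter transcription units driven by cis-regulatory elements; Sp1-responsive reporter mRNA measured 24 h after dosing by RT-PCR and capillary electrophoresis fluorescence, fitted bidirectionally against DMSO baseline.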
Transcription factor Sp1 (Homo sapiens), sequence (P08047 whole entry, looked up): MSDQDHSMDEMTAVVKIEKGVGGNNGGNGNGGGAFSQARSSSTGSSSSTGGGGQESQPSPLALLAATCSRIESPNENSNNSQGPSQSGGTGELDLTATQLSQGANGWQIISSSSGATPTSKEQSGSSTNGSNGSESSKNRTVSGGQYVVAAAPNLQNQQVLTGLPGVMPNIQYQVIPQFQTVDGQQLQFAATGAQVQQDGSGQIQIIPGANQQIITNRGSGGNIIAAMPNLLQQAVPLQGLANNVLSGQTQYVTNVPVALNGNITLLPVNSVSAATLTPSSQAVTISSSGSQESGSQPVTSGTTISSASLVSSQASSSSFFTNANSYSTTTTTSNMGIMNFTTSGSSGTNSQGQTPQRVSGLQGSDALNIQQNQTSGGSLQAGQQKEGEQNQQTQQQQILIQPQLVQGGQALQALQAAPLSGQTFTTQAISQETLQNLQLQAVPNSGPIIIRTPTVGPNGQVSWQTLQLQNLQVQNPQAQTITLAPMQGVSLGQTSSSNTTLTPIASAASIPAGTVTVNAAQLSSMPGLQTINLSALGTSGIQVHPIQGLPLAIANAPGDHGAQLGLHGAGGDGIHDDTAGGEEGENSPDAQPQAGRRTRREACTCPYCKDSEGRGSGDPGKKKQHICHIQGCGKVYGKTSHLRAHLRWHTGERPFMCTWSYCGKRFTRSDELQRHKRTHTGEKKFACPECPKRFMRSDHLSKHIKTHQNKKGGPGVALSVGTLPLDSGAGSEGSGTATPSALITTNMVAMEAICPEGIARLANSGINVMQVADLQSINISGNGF

The target of experiment [16] is Signal transducer and activator of transcription 3 (Homo sapiens) (UniProt P40763). In words: ATG_STAT3_CIS: Attagene CIS-FACTORIAL HepG2 Assay for human Signal Transducer and Activator of Transcription 3 (STAT3) (AID 2282963). As to conditions: HepG2, Attagene cis-factorial STAT3 reporter transcription; actives raise or lower the signal. Summed up: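 Readout is reporter transcript quantified by RT-PCR and capillary electrophoresis, with 6-FAM primer extension and HpaI digestion. Total RNA is taken 24 h after dosing transiently transfected HepG2 carrying cis-regulated reporter units. Bidirectional fit against DMSO.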
Signal transducer and activator of transcription 3 (Homo sapiens), sequence (P40763 whole entry, looked up): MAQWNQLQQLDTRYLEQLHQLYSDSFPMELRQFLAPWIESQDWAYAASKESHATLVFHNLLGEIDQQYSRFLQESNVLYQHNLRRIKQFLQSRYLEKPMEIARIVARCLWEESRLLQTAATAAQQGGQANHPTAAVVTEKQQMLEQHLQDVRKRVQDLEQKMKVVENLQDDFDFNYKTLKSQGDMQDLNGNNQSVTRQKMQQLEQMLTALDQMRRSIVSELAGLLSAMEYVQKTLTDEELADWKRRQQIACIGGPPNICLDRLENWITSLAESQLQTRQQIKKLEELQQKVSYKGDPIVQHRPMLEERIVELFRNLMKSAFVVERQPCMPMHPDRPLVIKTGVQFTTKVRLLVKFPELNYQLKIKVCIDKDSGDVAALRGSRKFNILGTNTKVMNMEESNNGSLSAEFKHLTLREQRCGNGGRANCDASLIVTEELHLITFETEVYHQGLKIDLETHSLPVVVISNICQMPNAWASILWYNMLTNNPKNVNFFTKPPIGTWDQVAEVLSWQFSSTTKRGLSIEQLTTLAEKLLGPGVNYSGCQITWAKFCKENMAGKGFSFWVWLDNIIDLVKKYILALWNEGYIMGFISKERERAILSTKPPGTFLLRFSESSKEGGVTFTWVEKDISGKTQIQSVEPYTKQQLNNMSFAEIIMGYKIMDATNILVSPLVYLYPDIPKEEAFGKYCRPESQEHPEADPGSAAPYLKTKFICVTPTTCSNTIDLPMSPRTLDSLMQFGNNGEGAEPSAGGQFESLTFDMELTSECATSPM

Experiment [17] can be described thus: ATG_TA_CIS: Attagene CIS-FACTORIAL HepG2 Assay for human TA Basal Promoter (AID 2282964). As to conditions: HepG2 Attagene CIS-factorial TA basal promoter reporter; actives raise or lower the signal. Summed up: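 Cis-factorial format in HepG2: reporters report endogenous factors, not chimeric Gal4 fusions. After 24 h treatment, reporter transcripts were measured by RT-PCR-capillary electrophoresis fluorescence, analysed bidirectionally versus DMSO.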

Experiment [18] can be described thus: ATG_TCF_b_cat_CIS: Attagene CIS-FACTORIAL HepG2 Assay for human T-Cell-Factor with beta-catenin (TCF/b-cat) (AID 2282965). The conditions noted are these: HepG2 TCF/beta-catenin cis-reporter transcription, actives raise or lower the signal. The essentials:
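Measured: reporter mRNA in HepG2 transiently transfected with cis-promoter reporter units, 24 h after chemical addition. Fitting was bidirectional, DMSO as negative control.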

Experiment [19] is described as follows: ATG_SREBP_CIS: Attagene CIS-FACTORIAL HepG2 Assay for human Sterol Regulatory Element Binding (SREBP) (AID 2282962). The conditions noted are these: HepG2 Attagene cis-factorial SREBP reporter, mRNA; actives raise or lower the signal. Summed up:
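In this cis-format assay, HepG2 liver cells express reporters controlled by promoter elements responsive to native transcription factors. Exposure lasts 24 h; reporter mRNA fluorescence from capillary electrophoresis gives the signal, fitted bidirectionally against DMSO.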

For orientation: AC50 means the midpoint of the concentration-response curve, whichever way the signal moves.

Heat shock factor protein 1 (Homo sapiens), sequence (Q00613 whole entry, looked up): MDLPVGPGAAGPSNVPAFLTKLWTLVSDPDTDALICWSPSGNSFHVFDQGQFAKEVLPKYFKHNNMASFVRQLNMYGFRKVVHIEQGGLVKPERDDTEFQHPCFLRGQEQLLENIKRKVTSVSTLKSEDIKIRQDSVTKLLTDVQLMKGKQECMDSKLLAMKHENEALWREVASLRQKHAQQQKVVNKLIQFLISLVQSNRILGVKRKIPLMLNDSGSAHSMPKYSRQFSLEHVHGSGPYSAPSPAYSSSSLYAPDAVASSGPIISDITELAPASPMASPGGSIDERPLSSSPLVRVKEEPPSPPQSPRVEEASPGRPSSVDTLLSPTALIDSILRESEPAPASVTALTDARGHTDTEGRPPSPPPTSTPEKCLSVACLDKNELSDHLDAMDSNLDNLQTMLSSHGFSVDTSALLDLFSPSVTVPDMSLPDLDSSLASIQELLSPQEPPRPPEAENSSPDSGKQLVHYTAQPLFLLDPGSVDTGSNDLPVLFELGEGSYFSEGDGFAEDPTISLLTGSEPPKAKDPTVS
Paired box protein Pax-6 (Homo sapiens), sequence (P26367 whole entry, looked up): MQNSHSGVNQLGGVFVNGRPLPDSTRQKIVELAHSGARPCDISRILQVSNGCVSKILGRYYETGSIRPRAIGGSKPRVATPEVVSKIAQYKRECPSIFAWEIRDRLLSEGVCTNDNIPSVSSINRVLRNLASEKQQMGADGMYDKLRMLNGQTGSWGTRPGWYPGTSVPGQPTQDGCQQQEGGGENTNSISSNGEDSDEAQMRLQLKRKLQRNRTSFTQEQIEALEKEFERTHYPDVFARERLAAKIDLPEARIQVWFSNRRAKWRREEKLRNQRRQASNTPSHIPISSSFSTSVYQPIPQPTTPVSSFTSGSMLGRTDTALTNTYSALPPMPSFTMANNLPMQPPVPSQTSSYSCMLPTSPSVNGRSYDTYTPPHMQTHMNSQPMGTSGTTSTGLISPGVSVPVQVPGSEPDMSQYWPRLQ

Regarding `CC(=O)C=CC1C(C)=CCC(C)C1(C)C` (configuration not stated), the compound was called inactive in experiment [1], in [2], in [3], in [4], in [5] and in experiment [6]. Further, the result in experiment [7], in experiment [8], in [9], in experiment [10], in [12] and in experiment [13] was inactive. Also, the compound was called inactive in experiment [14], in experiment [15], in [16], in experiment [17] and in [18]. Further, in [11], the AC50 was 0.972 µM (active).

For the compound `O=C(c1ccccc1)C1CCC1`, the compound was called inactive in experiment [1], in experiment [2], in experiment [3], in experiment [4], in experiment [5] and in experiment [6]. The compound was classed as inactive in experiment [7], in experiment [8], in [9], in [10], in experiment [11] and in experiment [12]. Besides, the compound was called inactive in experiment [13], in [14], in experiment [19], in experiment [16], in experiment [17] and in experiment [18].

`CCCCCC(C)O` (configuration not stated): the result in [1], in experiment [2], in experiment [3], in experiment [4], in experiment [5] and in experiment [6] was inactive. Moreover, the compound was classed as inactive in [7], in experiment [8], in experiment [9], in [10], in experiment [11] and in experiment [12]. The compound was called inactive in [13], in [14], in [19], in experiment [16], in experiment [17] and in experiment [18].

As for `NCCCN1CCN(CCCN)CC1`, the compound was called inactive in experiment [1], in [2], in [3], in [4], in [5] and in experiment [6]. The outcome in experiment [7], in experiment [8], in experiment [9], in [10], in [15] and in experiment [19] was inactive. Moreover, the outcome in experiment [16], in experiment [17] and in experiment [18] was inactive. In addition, in [11], the AC50 is 53.7 µM (active).

As to `O=C1CCCCCCCCCCC(=O)OCCO1`, the compound was called inactive in experiment [1], in experiment [2], in experiment [3], in experiment [4], in experiment [5] and in experiment [6]. Moreover, the call in experiment [7], in experiment [8], in experiment [9], in experiment [10], in experiment [11] and in experiment [13] was inactive. The compound was called inactive in experiment [14], in experiment [19], in experiment [16] and in [18].

Take `O=c1[nH]nc(-c2ccc([N+](=O)[O-])o2)o1`: the call in experiment [1], in [2], in [3], in experiment [4], in [5] and in experiment [6] was inactive. Further, the compound was classed as inactive in [7], in [8], in experiment [9], in [10], in experiment [11] and in [12]. Moreover, the compound was classed as inactive in [13], in [14], in experiment [15], in [19], in [17] and in experiment [18].

With `O=C(O)CCCCCCCCCC(=O)O`, the call in experiment [1], in [2], in [3], in experiment [4], in experiment [5] and in [6] was inactive. Moreover, the compound was classed as inactive in experiment [7], in experiment [8], in experiment [10], in experiment [11], in experiment [12] and in experiment [13]. Further, the compound was classed as inactive in experiment [14], in experiment [15], in experiment [19], in experiment [16], in experiment [17] and in experiment [18].
